# Data: PubChem BioAssay AID2546 (National Center for Advancing Translational Sciences (NCATS), 2010)
# The whole screen tested about 310,000 compounds, of which about 11,000 (3.5%) were called active. Roughly 8% stayed inconclusive and do not appear here. The call rests on the fitted dose curve; in most records, active means well fitted inhibition curve with a large enough effect; inconclusive means small, poorly fitted or top-dose-only effect, or effect the other way; inactive means flat fitted curve, though single readings scatter. The entries come from a sample that favours actives as a whole.
# Test: VP16 counterscreen qHTS for inhibitors of ROR gamma transcriptional activity;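 further: Gal4-VP16 expression switched on by copper sulfate through the metallothionein promoter; nearly all actives have a fitted effect of over 50% in size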
# Settings: Drosophila S2 Gal4-VP16 UAS-luciferase, luminescence, 20 h; series mostly up to 53.6 µM; activity, negative = inhibition: at the top concentration
# Description: NIH Molecular Libraries Probe Production Network [MLPCN]
# NIH Chemical Genomics Center [NCGC]
# Assay Provider: Dan Littman, New York University
# The retinoic acid-related orphan receptor (ROR) gamma is a transcription factor that has a central role in the differentiation of Th17 cells, a subset of T helper cells that secrete the inflammatory cytokines IL-17, IL-17F, and IL-22. Th17 cells have been implicated in graft versus host disease, autoimmune disease and asthma. ROR gamma is induced in naive T helper cells in the presence of TGF-beta combined with IL-6, IL-21, or IL-23, and thereafter directs the expression of the Th17 lineage cytokines. To identify nonspecific inhibitors, a Drosophila Schneider cell line was stably transfected with two vectors: a gene expressing a fusion of the Gal4 DNA binding domain and VP16 transactivation domain under the control of the metallothionine promoter and a Photinus luciferase reporter regulated by the Gal4 binding site enhancer, UAS. […] Small molecule inhibitors that inhibit components common to the RORgt and VP16 assays, such as the Gal4 DNA binding domain or the UAS luciferase reporter, will be active in both assays and thus scored as nonspecific.
# For screening, 600 cells in 4 uL/well were dispensed into white solid 1536-well plates (Grenier) using a solenoid-based dispenser. Following transfer of 23 nL compound or DMSO vehicle by a pin tool, the plates were incubated 1 hr at ambient temperature, and 1 uL/well copper sulfate (700 uM final concentration) was added. The plates were centrifuged 15 s at 1000 RPM and incubated 20 hr at ambient temperature. After addition of 1.5 uL Photinus luciferase detection reagent, the plates were incubated 10 min at ambient temperature and then read by a ViewLux (Perkin Elmer) to detect luminescence.
# On the % scale 0 is the no-effect control and ±100 the full control effect; potency means the concentration at half of the fitted maximal effect.
SMILES,"activity, negative = inhibition",Potency
O=C(COC(=O)CCCSc1nc2ccccc2[nH]1)Nc1ccc(Oc2ccccc2)cc1,-5.22% (inactive),
Cn1c(=O)c2c(nc(NCCc3ccccc3)n2Cc2ccccc2)n(C)c1=O,,6.31 µM (active)
CCOC(=O)c1cnc(Nc2nc3ccccc3o2)nc1CSC(=S)N1CCCCC1,,1 µM (active)
Nc1nnn(CC(=O)N/N=C/c2ccc(O)cc2)n1,1.16% (inactive),
Cc1ccc(CNS(=O)(=O)c2ccc3c(c2)N(C)CCO3)cc1,-0.865% (inactive),
CN1/C(=C\C(=O)c2cccnc2Cl)C(C)(C)c2ccccc21,-8.82% (inactive),
CCOC(=O)C1CCN(C(=O)COc2cccc3ccccc23)CC1,8.47% (inactive),
O=C(CCc1ccccc1)NNC(=O)c1ccc(Br)cc1,2.7% (inactive),
Cc1ccc(Cn2c(C)c3cnn(CC(=O)NCc4ccccn4)c(=O)c3c2C)cc1,-20.9% (inactive),
CC(=O)Cc1nsc(NC(=O)c2ccc(COc3ccc(C)cc3)o2)n1,-3.91% (inactive),
CC(=O)Nc1ccc(S(=O)(=O)N(C)c2nc3ccccc3nc2Cl)cc1,11.5% (inactive),
CC(C)CC(=O)NC(=S)NCc1ccccc1,,10 µM (active)
COc1ccc(Nc2ncnc3sc(C)cc23)cc1,-8.4% (inactive),
O=S(=O)(Nc1ccccn1)c1ccc(Oc2ccccc2)cc1,3.87% (inactive),
COc1cc(Nc2nc3ccc(Cl)cc3n3cnnc23)cc(OC)c1OC,-7.36% (inactive),
O=C(c1ccc2nc(N3CCOCC3)sc2c1)N1CCN(c2ccc(Cl)cc2)CC1,-4.01% (inactive),
O=S(=O)(NCc1ccccn1)c1ccc(F)cc1,8.94% (inactive),
CC(NC(=S)Nc1ccccc1)C1COc2ccccc2O1 (stereo not drawn),,5.01 µM (active)
CCC(CC)COC(=O)C1=C(C)NC(=O)NC1c1ccc([N+](=O)[O-])cc1 (stereo not drawn),-3.51% (inactive),
C[C@@H](NC(=O)OC(C)(C)C)c1nnc(S(=O)(=O)Cc2ccccc2)o1,,4.47 µM (active)
COc1cc2c(C(=O)O)c(C)n(C)c2c2ccccc12,-1.23% (inactive),
COc1ccc(C(C(=O)NC2CCCC2)N(CCCO)C(=O)Cn2nnc(-c3ccc(C)o3)n2)cc1 (stereo not drawn),0.18% (inactive),
Cc1ccc(S(=O)(=O)Nc2ccc3ncccc3c2)cc1,,17.8 µM (active)
Cc1ccc(NC(=O)C(=O)NCc2ccco2)c(C)c1,21.4% (inactive),
Cc1nc2ccc(C(=O)O)cc2[nH]1,-8.16% (inactive),
Cc1cccc(C(=O)NCCCN(C)CCCNC(=O)c2cccc(C)c2)c1,-3.12% (inactive),
COc1ccc(N(C(=O)c2snc(C(N)=O)c2N)C(C(=O)NC2CCCC2)c2ccco2)cc1OC (stereo not drawn),18.6% (inactive),
CC(=O)c1cccc(NC(=O)C2COc3ccccc3O2)c1 (stereo not drawn),28.1% (inactive),
